BAZ2B inh: BAZ2B (human) inhibition; AlphaScreen BAZ2B-H3K14Ac peptide displacement; Potency, µM (highest dose often 114 µM), for the others: at the top dose activity change, negative = inhibition, usual class: inhibitors; hit rate 4.4% among 360,000; AID 504333; also: potency is read from the fitted curve at half-maximal effect; % is scaled to controls: 0 for no effect and ±100 for the full control effect; nearly all actives have a fitted effect of over 60% in size
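BAZ2B 50 nM plus b-H3(5-23)K14Ac 50 nM, PBS pH 7.4/0.01% Tween-20, 30 min RT; compound added (max 110 uM), 30 min RT; streptavidin donor/Ni-chelate acceptor beads 10 ug/mL final, 20 min dark; AlphaScreen read.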
G9a block: inhibitors of human histone lysine methyltransferase G9a; Q96KQ7; G9a H3K9 monomethylation, AlphaScreen, 2 h; Potency, µM (top dose mostly 102 µM), for the others: top-dose activity, negative = inhibition, most hits filed as inhibitors; hit rate 8.8% among 350,000; also: potency is read from the fitted curve at half-maximal effect; % is scaled to controls: 0 for no effect and ±100 for the full control effect; nearly all actives have a fitted effect of over 75% in size
Target sequence (Q96KQ7 913-1193 limits assumed): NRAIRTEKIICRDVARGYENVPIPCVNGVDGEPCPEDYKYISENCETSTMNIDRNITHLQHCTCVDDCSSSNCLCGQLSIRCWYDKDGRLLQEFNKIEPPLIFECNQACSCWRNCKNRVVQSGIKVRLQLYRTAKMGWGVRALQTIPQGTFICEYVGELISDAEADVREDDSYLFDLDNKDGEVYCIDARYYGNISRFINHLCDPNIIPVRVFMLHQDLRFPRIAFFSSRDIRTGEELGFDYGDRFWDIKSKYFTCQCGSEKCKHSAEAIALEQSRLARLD
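Compounds were preincubated with 20 nM G9a for 15 min, after which biotinylated H3K9 peptide (500 nM) and SAM (20 uM) started a 2 h room-temperature reaction. Monomethylated product was quantified by antibody-based AlphaScreen chemiluminescence.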
CtBP-E1A inh: CtBP/E1A binding inhibition. activity change, % (no concentration beside the values). AlphaScreen GST-E1A/His-CtBP binding, 1536-well; hits give low values. AID 651724. hit rate 0.49% among 340,000; in the data active = activity change below about -65%; inconclusive = mostly about -30% to -63%; also: % is scaled to controls: 0 for no effect and ±100 for the full control effect
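Protein mix (5X: 125 nM each GST-E1A, His-CtBP) was incubated with pinned compound 2 h at 37 deg C in dark, in 50 mM Tris pH 8.0 buffer with 300 mM NaCl. Glutathione donor and nickel acceptor beads followed; AlphaScreen signal read after 1 h.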
Six1-Eya2 blk: blocks human Six1 binding to Eya2 | AlphaScreen GST-Six1/His-Eya2 binding, biochemical; hits give low values | activity change, % (concentration not given with the values) | Q15475+O00167 | hit rate 0.56% among 360,000; in the data active = activity change below about -65%; inconclusive = mostly about -30% to -63%; also: % is scaled to controls: 0 for no effect and ±100 for the full control effect
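Compounds are tested against tagged Six1 and Eya2 proteins bridged by glutathione donor and nickel acceptor beads; after a one-hour incubation at 37 °C without light, AlphaScreen emission is recorded.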
JMJD2A Tudor inh: JMJD2A Tudor domain (human) inhibition; O75164; AlphaScreen JMJD2A-Tudor / H3K4me3 peptide binding; Potency, µM (series often up to 114 µM), inactives show top-dose activity change, negative = inhibition, actives largely listed as inhibitors; hit rate 4.4% among 390,000; also: potency is read from the fitted curve at half-maximal effect; % is scaled to controls: 0 for no effect and ±100 for the full control effect; nearly all actives have a fitted effect of over 50% in size
HP1b binding inh: blocks HP1-beta chromodomain binding to methylated histone tails; AlphaScreen HP1-beta / biotin-H3K9me3 peptide binding; AID 540317; hit rate 0.56% among 390,000; P83916; Potency, µM (top dose mostly 114 µM), for the others: at the top dose activity change, negative = inhibition, usual class: inhibitors; also: potency is read from the fitted curve at half-maximal effect; nearly all actives have a fitted effect of over 70% in size
Target sequence (P83916 whole entry, looked up): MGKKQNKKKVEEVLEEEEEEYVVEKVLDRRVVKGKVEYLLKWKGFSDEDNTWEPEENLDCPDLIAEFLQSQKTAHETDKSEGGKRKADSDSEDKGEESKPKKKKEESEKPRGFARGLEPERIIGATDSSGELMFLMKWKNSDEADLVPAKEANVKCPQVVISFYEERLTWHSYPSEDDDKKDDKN
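HP1-beta protein (50 nM final) preincubated 30 min at room temperature with biotinylated H3(1-18)K9me3 peptide (50 nM) in PBS pH 7.4, 0.01% Tween-20, then compound added for 30 min. AlphaScreen streptavidin donor/nickel chelate acceptor beads (10 ug/mL final), 30 min dark, luminescence read.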
The depositor's hits bear a star; u = inconclusive; x = not tested or not shown; ! = a repeat was not active; [ ] = dose if it differs, or a comment. Most compounds without a hit are left out; they make up all but 10% or so of the library. Unless noted, calls follow the shape of the dose curve; as a rule, active = well fitted inhibition curve with a large enough effect; inconclusive = small, poorly fitted or top-dose-only effect; inactive = no such curve, though single readings can be large or run the other way.

SMILES	BAZ2B inh	G9a block	CtBP-E1A inh	Six1-Eya2 blk	JMJD2A Tudor inh	HP1b binding inh
CCn1c(SCC(=O)c2ccc(O)c(O)c2)nnc1-c1ccccc1OC	79.4µM*	u	-0.5	-9.8	28.2µM*	u
Cc1ccc(C(=O)NCC(c2cccnc2)N2CCc3ccccc32)cc1C (configuration not stated)	u	u	x	x	u	-16.2%
COC(=O)c1ccc(C2/C(=C(/O)c3ccc(Cl)cc3)C(=O)C(=O)N2C2CCS(=O)(=O)C2)cc1 (configuration not stated)	u	44.7µM*	11.7	10.5	89.1µM*	-15.6%
CCC1CCc2c(sc(N)c2C(N)=O)C1 (configuration not stated)	x	x	0.0	-9.7	u	-17.4%
CC(C)C(C(=O)O)N1C(=O)/C(=C/C=C/c2ccco2)SC1=S (configuration not stated)	4.47µM*	3.55µM*	5.6	-68.7*	3.55µM*	u
COc1cccc(CN2CCSCC2)c1OC	79.4µM*	x	-2.4	-0.3	20µM*	u
CCOC(=O)CCCCC(=O)c1[nH]c(=O)[nH]c1CSc1nnc2c3cc(Br)ccc3n(C)c2n1	-66.5%	28.2µM*	x	x	x	x
CC(=O)Nc1ccc(NC(=O)C(Cc2ccccc2)NS(=O)(=O)c2ccc3c(c2)oc(=O)n3C)cc1 (configuration not stated)	-16.1%	u	x	x	3.4%	45.3%
COc1ccc(NC(=O)CN(C)S(=O)(=O)c2ccc(C)cc2)c([N+](=O)[O-])c1	-6.4%	31.6µM*	7.8	10.3	-12.8%	12.5%
O=[N+]([O-])c1ccc(S(=O)(=O)Nc2cccc(-c3ccc(N4CCOCC4)nn3)c2)cc1	-26.2%	25.1µM*	-2.7	-9.2	-15.2%	9.2%
O=C(OCCNC(=O)c1cc2ccccc2oc1=O)c1cccnc1	-8.2%	u	4.7	1.7	-0.7%	38.9%
CN(C)CCN(Cc1ccco1)C(=O)c1oc2ccccc2c1NC(=O)c1cccc(F)c1	5.0%[57.1 µM]	-40.5%[59 µM]	x	x	u	20.3%
CCC(=O)c1ccc(OCC(=O)N(C)CC(=O)Nc2cccc(F)c2)cc1	-10.2%	-13.4%[59 µM]	x	4.2	0.0%	67.2%
CCN(CC)c1ccc(NC(=O)c2ccccn2)cc1S(=O)(=O)Nc1ccccc1OC	u	2.51µM*	-22.3	u	56.2µM*	u
CCOc1ccc(C2c3c(oc4cc(C)c(C)cc4c3=O)C(=O)N2CCCN2CCOCC2)cc1 (configuration not stated)	8.8%	28.2µM*	-3.2	0.6	-14.8%	45.4%
COc1ccc(-n2ccnc(NCc3ccc(Cl)cc3)c2=O)cc1	15.6%	10.5%[59 µM]	x	x	-10.1%	51.4%
C#CCOCCOCCOCCNc1nc(N2CCN(C(=O)CCCCCCCCCCNC(=O)Cn3cc(C[C@@H](C)O)nn3)CC2)nc(N2CCN(C(=O)CCCCCCCCCCNC(=O)[C@@H]([C@H](C)O)n3cc(C)nn3)CC2)n1	3.0%	-1.2%[2.33 µM]	-0.7	1.9	-26.6%	33.2%
COc1ccc(NC(=O)C/C(C)=N/NC(=O)C(=O)Nc2cccc(Cl)c2C)c(OC)c1	26.9%	56.2µM*	-4.3	2.6	-15.6%	33.9%
COc1ccc2nc(C)cc(NCCN3CCOCC3)c2c1	5.2%	44.7µM*	-10.0	-0.9	-12.4%	-9.7%
CCOC(=O)C1CCN(Cc2nc3ccc([N+](=O)[O-])cc3c(=O)n2-c2ccc(OC)cc2OC)CC1	-38.4%	31.6µM*	-1.1	-1.8	-28.4%	0.0%
O=C(NCc1cccs1)C1CCN(C(=O)N2CCOc3ccccc32)CC1	-6.0%	-19.4%[59 µM]	x	x	-3.6%	31.5%
Cn1c(SCC(=O)N2CCN(c3ccccc3)CC2)nnc1-c1ccco1	-26.2%	28.3%	3.3	4.3	-15.0%	34.4%
COc1cccc(C(c2sc3nc(-c4ccco4)nn3c2O)N2CCCC2)c1 (configuration not stated)	-20.9%	14.1µM*	x	x	-18.2%	18.0%
COc1ccccc1-c1nn2c(-c3cc(C)[nH]n3)nnc2s1	x	x	x	x	-11.5%[57.1 µM]	22.0%[57 µM]
COc1ccc(NC(=O)C2CCCN(S(=O)(=O)c3ccc(Cl)cc3)C2)cc1 (configuration not stated)	3.9%	1.4%[59 µM]	x	x	-12.9%	12.0%
SMILES	BAZ2B inh	G9a block	CtBP-E1A inh	Six1-Eya2 blk	JMJD2A Tudor inh	HP1b binding inh
Cc1c(OCC(=O)C(C)(C)C)ccc2c3c(c(=O)oc12)CCCC3	-19.9%	12.3%	6.0	-7.9	-4.6%	30.2%
Cc1cccc(OCCn2c(SCC(N)=O)nc3ccccc32)c1	20.4%	10.6%[59 µM]	x	x	-25.8%	57.5%
COc1ccc(Br)cc1CNC(=O)C(C)n1nc(C)n2c(cc3occc32)c1=O (configuration not stated)	0.3%	6.5%[59 µM]	x	x	-19.3%	27.3%
O=C(/C(Br)=C/Nc1cc(Cl)ccc1Cl)C(F)(F)F	u	10µM*	1.1	-1.6	u	51.6%
CCN(CC)CCCN1C(=O)C(O)=C(C(=O)c2ccc(C)o2)C1c1cccs1 (configuration not stated)	-1.0%	-39.2%[12.7 µM]	x	x	x	x
O=C(COc1ccccc1)NS(=O)(=O)c1ccccc1	-16.3%	3.55µM*	4.3	4.4	-5.7%	31.5%
CCCOc1ccc(C2/C(=C(\O)c3c(C)[nH]c(C(=O)OC)c3C)C(=O)C(=O)N2CCN(C)C)cc1 (configuration not stated)	-11.2%	u	1.4	2.3	u	7.4%
CSc1nc2c([nH]1)c(=S)n(C)c(=O)n2C	x	x	-5.9	-2.8	-3.4%	30.2%[57 µM]
CN(C)c1nc(C(=O)NN)nc(N(C)C)n1	-0.1%	33.3%[12.7 µM]	6.4	0.0	-18.6%	50.1%
Cc1ccc2nc(N(Cc3cccnc3)C(=O)c3ccc4c(c3)OCCO4)sc2c1	6.8%	7.5%[59 µM]	x	x	-3.6%	15.1%[57 µM]
c1ccc(-c2cnnn2-c2ccccc2)cc1	-27.4%	33.1%[59 µM]	8.0	0.8	3.4%	38.1%
CCOC(=O)c1c(C)oc2nc(C)nc(Nc3cc(C)ccc3OC)c12	11.7%[57.1 µM]	-15.6%[59 µM]	x	x	-1.0%	33.3%
NS(=O)(=O)c1ccc(NC(=O)COC(=O)CSc2n[nH]c(-c3ccccc3)n2)cc1	-8.2%	31.6µM*	7.7	1.6	-6.4%	35.3%
Cc1ccc(S(=O)(=O)N(C)C)cc1NC(=S)NCCCn1ccnc1	x	-2.9%	x	0.0	-24.5%	28.6%
COc1ccc(C(=O)[C@H]2[C@H]3C(=O)N(c4ccc(OC(C)=O)cc4)C(=O)[C@H]3C3C=CC=NN32)cc1 (some centres not stated)	-19.9%	x	-3.5	-8.9	-22.8%	5.7%
NCCCCN	x	50.1µM*!	x	x	x	x
CCOC(=O)CCS(=O)(=O)c1nc(-c2ccccc2)cc(C(F)(F)F)n1	-3.7%	2.82µM*	7.5	-13.9	-7.4%	67.9%
Cc1ccc(C2CC(=O)n3nc(-c4cccc(C)c4)nc3S2)cc1 (configuration not stated)	1.0%	14.7%[59 µM]	x	x	-2.1%	51.2%
OCC1OC(n2cnc3c(=S)nc[nH]c32)C(O)C1O (configuration not stated)	x	15.8µM*	x	x	20µM*	u
Cc1ccc[n+](C2C(c3ccc([N+](=O)[O-])cc3)C(C#N)=C([S-])NC2(O)C2CC2)c1 (configuration not stated)	u	15.8µM*	-13.9	-6.7	-28.5%	15.6%
